# Measured values: the supplement of paper PMC8728848
# The full list was thinned out, with the strongest signals kept by preference.
# B1: EULS2 M4 (Oryza sativa) (protein)
# chain: MVYCRANPNYAMTARNGAVVLAPANPKDEYQHWIKDMRWSTSIKDEEGYPAFALVNKATGQAIKHSLGQSHPVRLVPYNPEVMDESVLWTESRDVGNGFRCIRMVNNIYLNFDAFHGDKYHGGVRDGTDIVLWKWCEGDSLRWKIQPYYILEQKLISEEDLNSAVDHHHHHH
# Assays:
# Assay in all cases: glycan array binding signal (z-score within array); higher = stronger binding
# Conditions in all cases: glycan notation: IUPAC condensed, linker removed
# [1] = target: Fuc(a1-2)Gal(b1-4)GlcNAc(b1-3)Gal(b1-4)GlcNAc
# Outline: (§1)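 Negative Z-scores can be read as non-binding. The Z-score is calculated within each array and then averaged across arrays of one protein sequence at different concentrations or buffers and across linkers. Arrays, 3228 in all, were curated from the Consortium for Functional Glycomics database and kept only where the protein sequence was available.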
# [2] = target: Fuc(a1-2)Gal(b1-4)GlcNAc(b1-6)GalNAc
# Outline: as §1
# [3] = target: Fuc(a1-2)[GalNAc(a1-3)]Gal
# Outline: as §1
# [4] = target: Fuc(a1-2)[GalNAc(a1-3)]Gal(b1-3)GalNAc(b1-3)Gal(a1-4)Gal(b1-4)Glc
# Outline: as §1
# [5] = target: Fuc(a1-2)[GalNAc(a1-3)]Gal(b1-4)[Fuc(a1-3)]GlcNAc
# Outline: as §1
# [6] = target: Fuc(a1-3)[Gal3S(b1-4)]GlcNAc6S
# Outline: as §1
# [7] = target: Gal(a1-3)Gal(b1-4)GlcNAc(b1-6)GalNAc
# Outline: as §1
# [8] = target: Gal(a1-3)[Gal(a1-4)]Gal(b1-4)GlcNAc
# Outline: as §1
# [9] = target: Gal(b1-3)GlcNAc(a1-3)Gal(b1-4)GlcNAc
# Outline: as §1
# [10] = target: Gal(b1-3)GlcNAc(b1-2)Man(a1-3)[Gal(b1-3)GlcNAc(b1-2)Man(a1-6)]Man(b1-4)GlcNAc(b1-4)GlcNAc
# Outline: as §1
# [11] = target: Gal(b1-3)GlcNAc(b1-2)Man(a1-3)[GlcNAc(b1-4)][Gal(b1-3)GlcNAc(b1-2)Man(a1-6)]Man(b1-4)GlcNAc(b1-4)GlcNAc
# Outline: as §1
# [12] = target: Gal(b1-3)[GlcNAc(b1-6)]GalNAc
# Outline: as §1
# Gal(b1-4)GlcNAc(b1-2)Man = target: Gal(b1-4)GlcNAc(b1-2)Man
# Outline: as §1
# [13] = target: Gal(b1-4)GlcNAc(b1-2)Man(a1-3)Man(b1-4)GlcNAc(b1-4)GlcNAc
# Outline: as §1
# [14] = target: Gal(b1-4)GlcNAc(b1-2)Man(a1-3)[Man(a1-6)]Man(b1-4)GlcNAc(b1-4)GlcNAc
# Outline: as §1
# [15] = target: Gal(b1-4)GlcNAc(b1-3)Gal(b1-4)GlcNAc(b1-2)[Gal(b1-4)GlcNAc(b1-3)Gal(b1-4)GlcNAc(b1-6)]Man(a1-6)[Gal(b1-4)GlcNAc(b1-3)Gal(b1-4)GlcNAc(b1-2)Man(a1-3)]Man(b1-4)GlcNAc(b1-4)GlcNAc
# Outline: as §1
# [16] = target: Gal(b1-4)GlcNAc(b1-3)Gal(b1-4)GlcNAc(b1-3)Gal(b1-4)GlcNAc(b1-3)Gal(b1-4)GlcNAc(b1-3)Gal(b1-4)GlcNAc(b1-2)Man(a1-3)[Gal(b1-4)GlcNAc(b1-3)Gal(b1-4)GlcNAc(b1-3)Gal(b1-4)GlcNAc(b1-3)Gal(b1-4)GlcNAc(b1-3)Gal(b1-4)GlcNAc(b1-2)Man(a1-6)]Man(b1-4)GlcNAc(b1-4)GlcNAc
# Outline: as §1
# [17] = target: Gal(b1-4)GlcNAc(b1-3)Gal(b1-4)GlcNAc(b1-3)Gal(b1-4)GlcNAc(b1-3)Gal(b1-4)GlcNAc(b1-3)Gal(b1-4)GlcNAc(b1-2)[Gal(b1-4)GlcNAc(b1-3)Gal(b1-4)GlcNAc(b1-3)Gal(b1-4)GlcNAc(b1-3)Gal(b1-4)GlcNAc(b1-3)Gal(b1-4)GlcNAc(b1-6)]Man(a1-6)[Gal(b1-4)GlcNAc(b1-3)Gal(b1-4)GlcNAc(b1-3)Gal(b1-4)GlcNAc(b1-3)Gal(b1-4)GlcNAc(b1-3)Gal(b1-4)GlcNAc(b1-2)Man(a1-3)]Man(b1-4)GlcNAc(b1-4)[Fuc(a1-6)]GlcNAc
# Outline: as §1
# [18] = target: Gal(b1-4)GlcNAc(b1-6)GalNAc
# Outline: as §1
# Gal3S(b1-4)Glc = target: Gal3S(b1-4)Glc
# Outline: as §1
# Gal3S6S(b1-4)GlcNAc = target: Gal3S6S(b1-4)GlcNAc
# Outline: as §1
# Gal6S(b1-4)GlcNAc6S = target: Gal6S(b1-4)GlcNAc6S
# Outline: as §1
# GalNAc(a1-3)GalNAc = target: GalNAc(a1-3)GalNAc
# Outline: as §1
# Glc(a1-6)Glc(a1-6)Glc = target: Glc(a1-6)Glc(a1-6)Glc
# Outline: as §1
# [19] = target: GlcNAc(b1-2)Gal(b1-3)GalNAc
# Outline: as §1
# [20] = target: GlcNAc(b1-2)Man(a1-3)[GlcNAc(b1-2)Man(a1-6)]Man(b1-4)GlcNAc(b1-4)[Fuc(a1-6)]GlcNAc
# Outline: as §1
# [21] = target: GlcNAc(b1-2)[GlcNAc(b1-4)]Man(a1-3)[GlcNAc(b1-4)][GlcNAc(b1-2)Man(a1-6)]Man(b1-4)GlcNAc(b1-4)GlcNAc
# Outline: as §1
# [22] = target: GlcNAc(b1-3)Gal(b1-4)GlcNAc(b1-2)[GlcNAc(b1-3)Gal(b1-4)GlcNAc(b1-6)]Man(a1-6)[GlcNAc(b1-3)Gal(b1-4)GlcNAc(b1-2)Man(a1-3)]Man(b1-4)GlcNAc(b1-4)GlcNAc
# Outline: as §1
# [23] = target: GlcNAc(b1-3)Gal(b1-4)GlcNAc(b1-3)Gal(b1-4)GlcNAc(b1-2)[GlcNAc(b1-3)Gal(b1-4)GlcNAc(b1-3)Gal(b1-4)GlcNAc(b1-6)]Man(a1-6)[GlcNAc(b1-3)Gal(b1-4)GlcNAc(b1-3)Gal(b1-4)GlcNAc(b1-2)Man(a1-3)]Man(b1-4)GlcNAc(b1-4)[Fuc(a1-6)]GlcNAc
# Outline: as §1
# [24] = target: GlcNAc(b1-3)Gal(b1-4)GlcNAc(b1-6)[Gal(b1-3)]GalNAc
# Outline: as §1
# [25] = target: GlcNAc(b1-4)GlcNAc(b1-4)GlcNAc
# Outline: as §1
# [26] = target: Man(a1-2)Man(a1-3)[Man(a1-2)Man(a1-6)]Man(a1-6)[Man(a1-2)Man(a1-2)Man(a1-3)]Man(b1-4)GlcNAc(b1-4)GlcNAc
# Outline: as §1
# Man(a1-6)Man = target: Man(a1-6)Man
# Outline: as §1
# [27] = target: Neu5Ac(a2-3)Gal(b1-3)]Neu5Ac(a2-3)Gal(b1-4)]GlcNAc
# Outline: as §1
# [28] = target: Neu5Ac(a2-3)Gal(b1-4)GlcNAc(b1-2)Man
# Outline: as §1
# [29] = target: Neu5Ac(a2-3)Gal(b1-4)GlcNAc(b1-3)Gal(b1-4)GlcNAc(b1-6)[Gal(b1-3)]GalNAc
# Outline: as §1
# [30] = target: Neu5Ac(a2-3)Gal(b1-4)GlcNAc(b1-6)GalNAc
# Outline: as §1
# [31] = target: Neu5Ac(a2-3)Gal(b1-4)GlcNAc(b1-6)[Gal(b1-3)]GalNAc
# Outline: as §1
# [32] = target: Neu5Ac(a2-3)Gal(b1-4)GlcNAc6S
# Outline: as §1
# [33] = target: Neu5Ac(a2-3)Gal(b1-4)[Fuc(a1-3)]GlcNAc(b1-3)Gal(b1-4)GlcNAc
# Outline: as §1
# [34] = target: Neu5Ac(a2-3)Gal(b1-4)[Fuc(a1-3)]GlcNAc6S
# Outline: as §1
# Neu5Ac(a2-3)GalNAc = target: Neu5Ac(a2-3)GalNAc
# Outline: as §1
# [35] = target: Neu5Ac(a2-3)GalNAc(b1-4)GlcNAc
# Outline: as §1
# [36] = target: Neu5Ac(a2-6)Gal(b1-4)GlcNAc(b1-2)Man(a1-3)Man(b1-4)GlcNAc(b1-4)GlcNAc
# Outline: as §1
# [37] = target: Neu5Ac(a2-6)Gal(b1-4)GlcNAc(b1-3)Gal(b1-3)GlcNAc
# Outline: as §1
# [38] = target: Neu5Ac(a2-6)Gal(b1-4)GlcNAc(b1-3)Gal(b1-4)[Fuc(a1-3)]GlcNAc(b1-3)Gal(b1-4)[Fuc(a1-3)]GlcNAc
# Outline: as §1
# [39] = target: Neu5Ac(a2-6)Gal(b1-4)GlcNAc(b1-3)[Neu5Ac(a2-6)Gal(b1-4)GlcNAc(b1-6)]GalNAc
# Outline: as §1
# [40] = target: Neu5Ac(a2-6)Gal(b1-4)GlcNAc(b1-6)[Gal(b1-3)GlcNAc(b1-3)]Gal(b1-4)Glc
# Outline: as §1
# [41] = target: Neu5Ac(a2-8)Neu5Ac(a2-8)Neu5Ac
# Outline: as §1
# Neu5Ac(b2-6)GalNAc = target: Neu5Ac(b2-6)GalNAc
# Outline: as §1
# [42] = target: Neu5Gc(a2-3)Gal(b1-4)GlcNAc(b1-3)Gal(b1-4)GlcNAc(b1-2)Man(a1-3)[Neu5Gc(a2-3)Gal(b1-4)GlcNAc(b1-3)Gal(b1-4)GlcNAc(b1-2)Man(a1-6)]Man(b1-4)GlcNAc(b1-4)GlcNAc
# Outline: as §1
# [43] = target: Neu5Gc(b2-6)Gal(b1-4)GlcNAc
# Outline: as §1
binder,measurement,setting,value
B1,glycan array binding signal (z-score),[1],-0.01
same,glycan array binding signal (z-score),[2],-0.469
same,glycan array binding signal (z-score),[3],-0.348
same,glycan array binding signal (z-score),[4],-0.473
same,glycan array binding signal (z-score),[5],-0.416
same,glycan array binding signal (z-score),[6],-0.356
same,glycan array binding signal (z-score),[7],0.31
same,glycan array binding signal (z-score),[8],7
same,glycan array binding signal (z-score),[9],-0.21
same,glycan array binding signal (z-score),[10],-0.259
same,glycan array binding signal (z-score),[11],4.91
same,glycan array binding signal (z-score),[12],-0.511
same,glycan array binding signal (z-score),Gal(b1-4)GlcNAc(b1-2)Man,-0.202
same,glycan array binding signal (z-score),[13],2.57
same,glycan array binding signal (z-score),[14],7.18
same,glycan array binding signal (z-score),[15],6.97
same,glycan array binding signal (z-score),[16],-0.273
same,glycan array binding signal (z-score),[17],4.92
same,glycan array binding signal (z-score),[18],-0.124
same,glycan array binding signal (z-score),Gal3S(b1-4)Glc,0.203
same,glycan array binding signal (z-score),Gal3S6S(b1-4)GlcNAc,-0.485
same,glycan array binding signal (z-score),Gal6S(b1-4)GlcNAc6S,-0.349
same,glycan array binding signal (z-score),GalNAc(a1-3)GalNAc,-0.218
same,glycan array binding signal (z-score),Glc(a1-6)Glc(a1-6)Glc,0.287
same,glycan array binding signal (z-score),[19],-0.527
same,glycan array binding signal (z-score),[20],-0.215
same,glycan array binding signal (z-score),[21],-0.288
same,glycan array binding signal (z-score),[22],0.417
same,glycan array binding signal (z-score),[23],-0.364
same,glycan array binding signal (z-score),[24],-0.431
same,glycan array binding signal (z-score),[25],-0.101
same,glycan array binding signal (z-score),[26],-0.4
same,glycan array binding signal (z-score),Man(a1-6)Man,0.713
same,glycan array binding signal (z-score),[27],-0.232
same,glycan array binding signal (z-score),[28],7.63
same,glycan array binding signal (z-score),[29],-0.233
same,glycan array binding signal (z-score),[30],-0.226
same,glycan array binding signal (z-score),[31],-1.27
same,glycan array binding signal (z-score),[32],4.39
same,glycan array binding signal (z-score),[33],0.35
same,glycan array binding signal (z-score),[34],-0.364
same,glycan array binding signal (z-score),Neu5Ac(a2-3)GalNAc,0.083
same,glycan array binding signal (z-score),[35],0.042
same,glycan array binding signal (z-score),[36],-0.572
same,glycan array binding signal (z-score),[37],2.81
same,glycan array binding signal (z-score),[38],4.01
same,glycan array binding signal (z-score),[39],7.46
same,glycan array binding signal (z-score),[40],-0.428
same,glycan array binding signal (z-score),[41],-0.325
same,glycan array binding signal (z-score),Neu5Ac(b2-6)GalNAc,0.656
same,glycan array binding signal (z-score),[42],-0.344
same,glycan array binding signal (z-score),[43],-0.504
